Assay outcomes deposited in PubChem by The Scripps Research Institute Molecular Screening Center.
Most compounds without a hit are left out; they make up all but 5.7% or so of the library.
hgDAF12 agonist: hgDAF-12 agonism, primary luciferase screen. HEK293 GAL4-hgDAF12 UAS-luciferase reporter, agonist luminescence; normalized to butyrate control. 370,000 compounds, 1.8% hits. activation, % at 6.8 µM;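 active = activation above a cutoff set at the mean of all screened compounds plus 3 SD, cut at about 10% in these data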;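 also: 0% = DMSO wells and 100% = sodium butyrate wells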
AHR activator: activators of human aryl hydrocarbon receptor | P35869 | AHR-responsive luciferase reporter cells, luminescence | activation, % at 5 µM | 320,000 compounds, 2.5% hits; in the data active = activation above about 47%;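 also: 0% = vehicle wells and 100% = reference agonist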
ssDAF-12 act: S. stercoralis DAF-12 activation, primary screen | HEK293 ssDAF-12/GRIP1 lit1-tk-luc reporter, luminescence; % of 3 µM dafachronic acid response | activation, % at 6.8 µM | 370,000 compounds, 1% hits | AID 652126;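 active = activation above the mean over all tested compounds plus 3 SD, cut at about 0.9% in these data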;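 also: 0% = DMSO-only wells and 100% = 3 µM delta7-dafachronic acid wells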
DAX1 inh-1: blocks DAX1 repression of SF-1 activated StAR promoter; HEK293T StAR-luciferase reporter, SF-1/DAX-1 repression relief; inhibition, % at 6.8 µM; 370,000 compounds, 1.1% hits;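 active = inhibition above the mean over all tested compounds plus 3 SD, cut at about 3.6% in these data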;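 also: 0% = DAX-1 cells with DMSO and 100% = cells lacking DAX-1 with DMSO; higher inhibition means more luminescence from relief of DAX-1 repression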
hcDAF12 agonist: activates DAF-12 receptor from parasite H. contortus; activation, % at 6.8 µM; HEK293 hcDAF-12 lit1-tk-luc reporter, luminescence; 0% DMSO, 100% Δ7-dafachronic acid; 370,000 compounds, 1.4% hits;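 active = activation above the mean of all tested compounds plus 3 SD, cut at about 5.5% in these data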;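 also: 100% = response to 3 µM Δ7-dafachronic acid high control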
DAX1 inh-2: inhibitors of human orphan nuclear receptor DAX1 (NR0B1); P51843; HEK293 Gal4-DAX1 luciferase reporter, luminescence; inhibition, % at 6.75 µM; 340,000 compounds, 0.99% hits; AID 504766;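 active = inhibition above the mean over all tested compounds plus 3 SD, cut at about 4.2% in these data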;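 also: 0% = DAX1-transfected cells with DMSO and 100% = empty-vector control cells with DMSO; inhibition shows as a rise in luminescence from relieved DAX1 repression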
DAX1 conf: NR0B1 (human) inhibition, confirmation; shares compounds with DAX1 inh-1; HEK293T StAR-promoter luciferase reporter, SF-1/DAX-1 repression; inhibition, % at 6.8 µM; 2,400 compounds, 87% hits;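 active = inhibition above the average of every tested compound plus 3 SD, cut at about 3.8% in these data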;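 also: 0% = DAX-1 cells with DMSO and 100% = no DAX-1 control cells with DMSO; active compounds raise luminescence by relieving repression of the StAR reporter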
Target sequence (P51843 whole entry, looked up): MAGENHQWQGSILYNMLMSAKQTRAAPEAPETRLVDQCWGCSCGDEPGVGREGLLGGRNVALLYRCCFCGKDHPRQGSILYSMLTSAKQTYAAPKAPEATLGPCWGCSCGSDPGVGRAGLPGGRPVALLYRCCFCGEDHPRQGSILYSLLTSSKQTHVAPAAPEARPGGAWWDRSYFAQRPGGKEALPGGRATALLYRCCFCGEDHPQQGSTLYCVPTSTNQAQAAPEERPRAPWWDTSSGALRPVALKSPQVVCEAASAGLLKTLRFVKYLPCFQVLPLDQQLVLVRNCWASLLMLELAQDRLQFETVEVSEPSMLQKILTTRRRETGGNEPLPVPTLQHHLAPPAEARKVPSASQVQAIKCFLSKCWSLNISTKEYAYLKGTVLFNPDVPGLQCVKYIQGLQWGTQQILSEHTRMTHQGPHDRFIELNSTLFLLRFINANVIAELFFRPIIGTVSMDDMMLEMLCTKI
SF1 AF2mut Luc: nonselective inhibitor or artifact in SF-1 mutant DAX1 counter-screen; shares compounds with DAX1 inh-1; HEK293 StAR-luciferase, SF-1 AF2 mutant, luminescence; inhibition, % at 6.8 µM; 2,400 compounds, 78% hits;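 active = inhibition above the mean of all tested compounds plus 3 SD, cut at about 3% in these data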;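 also: 0% = DAX-1 transfected cells with DMSO and 100% = cells without DAX-1 with DMSO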
LXRb hcDAF ctr: counter-screen for hcDAF-12 agonists: agonists of human LXR-beta | shares compounds with hcDAF12 agonist | HEK293 Gal4-LXR tk-luc reporter, luminescence, 24 h; normalized: DMSO 0%, positive control 100% | activation, % at 6.8 µM | 3,400 tested, under 10 active | AID 743027;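 active = mean percent activation of the reporter above a cutoff set as the average over tested compounds plus their standard deviation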
hcDAF12 ag: hcDAF-12 agonism, confirmation assay. activation, % at 6.8 µM. AID 743032. 3,400 compounds, 61% hits. HEK293 hcDAF-12 lit1-tk-luc reporter, luminescence; % of Δ7-dafachronic acid response. shares compounds with hcDAF12 agonist;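 active = mean activation across triplicate tests above the threshold derived from the earlier primary screen, cut at about 5.5% in these data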;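 also: 0% = DMSO only wells and 100% = 3 µM Δ7-dafachronic acid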
hgDAF12 ag: confirmation of H. glycines DAF-12 agonists; shares compounds with hgDAF12 agonist; HEK293 GAL4-hgDAF12 luciferase reporter, agonist mode; percent of butyrate response; activation, % at 6.8 µM; 3,300 compounds, 80% hits;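 active = mean activation over triplicate wells above the hit cutoff derived from the earlier primary screen, cut at about 11% in these data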;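 also: 0% = DMSO low control and 100% = 2 mM sodium butyrate high control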
LXRb DAF12 ctr: LXR-beta agonism as DAF-12 counter-screen; shares compounds with hgDAF12 agonist; HEK293 Gal4-LXR luciferase reporter, 24 h; activation, % at 6.8 µM; 3,300 tested, under 10 active; AID 743051;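 active = mean activation of the triplicate above a set limit carried over from the primary screen, none filed active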
* hit, by the source's call; . = not tested or not shown.

SMILES	hgDAF12 agonist	AHR activator	ssDAF-12 act	DAX1 inh-1	hcDAF12 agonist	DAX1 inh-2	DAX1 conf	SF1 AF2mut Luc	LXRb hcDAF ctr	hcDAF12 ag	hgDAF12 ag	LXRb DAF12 ctr
COc1ccc2oc(C(=O)Nc3nccs3)c(C)c2c1	18*	77*	0	12*	8.2*	2	11*	7.7*	2	10*	23*	1
CCOC(=O)c1sc(NC(=O)Nc2ccccc2Cl)cc1C	20*	-12	1.1*	7.8*	15*	0	14*	7.5*	2	6.1*	24*	1
O=[N+]([O-])c1ccccc1O[C@@H]1O[C@H](CO)[C@H](O)[C@H](O)[C@H]1O	-1	6	-1	0	-2	2	.	.	.	.	.	.
CCOc1cccc(-c2cnc3cccnn23)c1	21*	.	0	6.1*	1	.	7.1*	5.1*	.	.	16*	0
COc1ccc2nc(NC(=O)C3CCCO3)sc2c1 (configuration not stated)	15*	5	0	5.8*	4	4.3*	11*	6.1*	.	.	12*	1
Cn1nnnc1SCC(=O)Nc1ccc2c(c1)OCCO2	15*	17	0	6.5*	3	4	8.2*	3	.	.	14*	1
Cc1cc(/C=C(\C#N)C(=O)Nc2ccccc2F)c(C)[nH]1	17*	66*	0	12*	5	2	15*	5.5*	.	.	16*	1
CCCCNC(=O)C(NC(=O)Cc1cc(C(F)(F)F)cc(C(F)(F)F)c1)C(=O)c1ccccc1 (configuration not stated)	2	.	0	0	0	.	.	.	.	.	.	.
CCOC(=O)COn1c(=O)c(-c2ccc(OC)c(OC)c2)[n+]([O-])c2ccccc21	1	15	-1	1	1	.	.	.	.	.	.	.
Cc1ccc2nc(-c3ccc(NC(=O)CNC4CC4)cc3)sc2c1	21*	.	2.4*	5.7*	5	4	14*	7.0*	.	.	15*	1
CC(=O)NC(=S)Nc1ccc(NC(=S)NC(=O)/C=C/c2ccco2)cc1	0	1	-2	0	-1	-1	.	.	.	.	.	.
N=NC(=O)c1ccccc1Nc1c(O)[nH]c2ccccc12	15*	.	2.3*	6.1*	13*	-3	11*	7.8*	1	14*	16*	1
CCOC(=O)c1c(N)sc(C(=O)Nc2ccccc2F)c1C	19*	18	1	9.3*	6.7*	4.4*	14*	7.1*	2	8.5*	19*	1
Cc1ccc2c(c1)C(=O)CC(c1ccccc1)S2 (configuration not stated)	20*	.	1.5*	19*	7.7*	3	13*	7.4*	2	6.5*	19*	1
COc1ccc(-c2noc(-c3ccccc3-c3ccccc3)n2)cc1	1	-6	-1	0	0	-1	.	.	.	.	.	.
Clc1ccc(C=Cc2ccccn2)c(Cl)c1	13*	.	1.2*	7.9*	8.2*	2	12*	6.8*	1	15*	.	.
